# PubChem BioAssay
# Several values for one entry are separate records, joined by “and”; a condition that tells them apart may be missing. Identical values can stand only once. Records with an inconclusive call do not appear. The source holds several records for some structures; these can differ, active in one and inactive in another. Activity calls are given as the source filed them. Unless noted, cut-off not given; nearly all actives show AC50 up to about 26 µM.
# What was measured:
# [1] = growth inhibition of DIPG glioma cells, dose response, cell-based, SU-DIPG-XVII, MIPE5.0, CellTiter-Glo, qHTS (AID 1347060); settings: SU-DIPG-XVII viability, CellTiter-Glo ATP luminescence;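 on AC50: cells exposed to compound for 48 hours before viability readout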
# [2] = viability loss in pontine glioma line – cell-based, SU-DIPG-XXV, MIPE5.0, CellTiter-Glo, qHTS, dose response (AID 1347065); settings: CellTiter-Glo ATP luminescence;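 further: cells exposed to compound for 48 hours before ATP readout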
# [3] = JHH-DIPG-1 glioma cell viability, MIPE5.0 library, CellTiter-Glo luminescence, qHTS (AID 1347067); settings: JHH-DIPG-1 glioma viability, CellTiter-Glo ATP luminescence;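 further: cells exposed to compound for 48 hours before readout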
# [4] = SU-DIPG-XXV glioma cell viability, MIPE5.0 library, qHTS (AID 1347068; cut-off not given, nearly all actives have IC50 up to about 30 µM;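 on IC50: cells exposed to compound for 48 hours before viability readout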)
# [5] = sensitizers of A549 cells to miR-34 induction, primary screen, imaging, A549 dox-inducible miR-34, nuclei and caspase counts (AID 1347080;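 active means compounds whose cell count with miR-34 switched on is under 0.7 times the count with it off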); settings: A549 miR-34 inducible, Hoechst nuclei count, 48 h
# [6] = phospholipid biosynthesis inhibitors in animal cells, primary screen, cell-based, LOPAC library, screen 4 (AID 1347384; call rule not given here); settings: phospholipid biosynthesis inhibition screen, at 10 µM
# [7] = viability rescue of complex I mutant cybrids, primary screen, cell-based, galactose medium, ATP luminescence (AID 1645843;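 active means z-score of at least 1.8 in each of two replicates, scored against plate mean and spread of sample wells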;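 further: positive z means more ATP and so rescue of galactose-driven cybrid death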); settings: complex I mutant cybrid cells, 72 h, stronger effect = higher value
# [8] = survival rescue of mitochondrial mutant cells in low glucose, primary screen, MELAS cybrids, Rieske KO mouse fibroblasts, CellTiter-Glo (AID 1508586;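 active means mean z-score across replicates of 1.96 or higher in either the MELAS or the Rieske mutant cell line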;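 further: z relative to plate mean and SD of compound and empty wells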)
# [9] = kinase inhibitors against Plasmodium liver-stage infection, cell-based, known kinase inhibitor set, luminescence, hepatoma host viability (AID 624392; call rule not given here;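 further: infected cells incubated roughly two days before readout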); settings: Plasmodium liver stage in hepatoma cells, luciferase luminescence, concentration not given here; liver cell % of control: measured here: host liver cell viability; parasite % of control: stronger effect = lower value
# [10] = modifiers of HSF1 nuclear foci, imaging, Selleck Cancer Library (AID 1347162; in the data active means plate-normalised HSF1 focus index below about 0.46); settings: human cells, at 10 µM; SSMD: measured here: HSF1 foci SSMD mean; cell count: measured here: cell number; plate-normalised HSF1 focus index: stronger effect = lower value
# [11] = ovarian cancer cell viability with rucaparib, profiling panel, oncology-focused library, rucaparib conditional (AID 1508598;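 active means normalized viability below 100% at a tested concentration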); settings: patient-derived ovarian cancer cells, CellTiter-Glo viability, 144 h, stronger effect = lower value
# [12] = stronger effect = lower value, cell number ratio, induced over uninduced
# [13] = measured here: relative caspase fold change +Dox/-Dox
# [14] = measured here: total cells with miR-34 induction, stronger effect = lower value
# [15] = measured here: total cells without miR-34 induction
# [16] = MELAS cybrid survival, CellTiter-Glo 48 h, stronger effect = higher value
# [17] = Rieske KO mouse fibroblast survival, CellTiter-Glo 72 h
structure (smiles),measurement,setting,value
C=CC(=O)Nc1cccc(C)c1Nc1ncc2cc(-c3c(Cl)c(OC)cc(OC)c3Cl)ccc2n1,AC50,[1],14.8 µM (active)
same,AC50,[2],9.34 µM (active)
same,AC50,[3],13.2 µM (active)
same,IC50,[4],9.34 µM (active)
O=C(Nc1ccc2c(c1)CCN(Cc1ncn[nH]1)C2)c1ccccc1-c1ccc(C(F)(F)F)cc1,outcome,[1],inactive
same,outcome,[2],inactive
same,outcome,[3],inactive
same,outcome,[4],inactive
same,fold change,[5]; [12],1.03 (inactive)
same,fold change,[5]; [13],1.06
same,cell count,[5]; [14],8100
same,cell count,[5]; [15],7840
same,outcome,[6],inactive
same,z-score,[7],0.755 (inactive)
CCn1c(=O)c(-c2ccc(Cl)cc2Cl)cc2cnc(Nc3ccc(N4CCNCC4)c(F)c3)nc21,AC50,[1],0.59 µM (active)
same,AC50,[2],0.59 µM (active)
same,outcome,[3],inactive
same,outcome,[4],inactive
Cn1nccc1Nc1nccc(-c2cc3c(s2)C(C)(C)N(CCN2CCOCC2)C3=O)n1,AC50,[1],5.25 µM (active)
same,AC50,[2],10.5 µM (active)
same,AC50,[3],2.09 µM (active)
same,outcome,[4],inactive
COc1cc2c(cc1OC)CN(CCc1ccc(-n3nnc(-c4cc(OC)c(OC)cc4NC(=O)c4cc(=O)c5ccccc5o4)n3)cc1)CC2,outcome,[1],inactive
same,outcome,[2],inactive
same,outcome,[3],inactive
same,outcome,[4],inactive
Nc1ncnc2c1C(=O)N(c1ccc(C3CCC(CC(=O)O)CC3)cc1)CCO2 (stereo not drawn),outcome,[1],inactive
same,outcome,[2],inactive
same,outcome,[3],inactive
same,outcome,[4],inactive
same,fold change,[5]; [12],0.873 (inactive)
same,fold change,[5]; [13],0.72
same,cell count,[5]; [14],8200
same,cell count,[5]; [15],9390
same,z-score,[8]; [16],-0.311 (inactive)
same,z-score,[8]; [17],-0.473
O=C(O)c1cnn(-c2nc3cc(OC(F)(F)F)c(Cl)cc3[nH]2)c1,outcome,[1],inactive
same,outcome,[2],inactive
same,outcome,[3],inactive
same,outcome,[4],inactive
CC(C)(CO)n1cc(C(=O)c2cncc(NC(=O)Cc3ccc(Cl)cn3)c2)c2cnc(N)nc21,outcome,[1],inactive
same,outcome,[2],inactive
same,outcome,[3],inactive
same,outcome,[4],inactive
Cc1cc(C)c(S(=O)(=O)N(CCc2cccc(Br)c2)Cc2ccc(-c3cccc(S(C)(=O)=O)c3)cc2)c(C)c1,outcome,[1],inactive
same,outcome,[2],inactive
same,outcome,[3],inactive
same,outcome,[4],inactive
COc1cccc(-c2c(C)n(Cc3c(F)cccc3C(F)(F)F)c(=O)n(C[C@H](NCCCC(=O)O)c3ccccc3)c2=O)c1F,outcome,[1],inactive
same,outcome,[2],inactive
same,outcome,[3],inactive
same,outcome,[4],inactive
CN1CCN(C2CCC(n3cc(-c4ccc(Oc5ccccc5)cc4)c4c(N)ncnc43)CC2)CC1 (stereo not drawn),AC50,[1],1.48 µM (active)
same,AC50,[2],1.86 µM (active)
same,AC50,[3],7.42 µM (active)
same,IC50,[4],8.33 µM (active)
CCCNC(=O)c1cn2ncnc(Nc3cc(C(=O)NC4CC4)ccc3C)c2c1C,outcome,[1],inactive
same,outcome,[2],inactive
same,outcome,[3],inactive
same,outcome,[4],inactive
COc1ccc(S(=O)(=O)N[C@@H](CNc2nc(C)nc(N3CCC(c4ccc5c(n4)NCCC5)CC3)c2C)C(=O)O)cc1,outcome,[1],inactive
same,outcome,[2],inactive
same,outcome,[3],inactive
same,outcome,[4],inactive
O=C(NCC(=O)N1CC[C@H](NC2CCC(O)(c3ccc(-c4ncccn4)cn3)CC2)C1)c1cccc(C(F)(F)F)c1 (stereo partly drawn),outcome,[1],inactive
same,outcome,[2],inactive
same,outcome,[3],inactive
same,outcome,[4],inactive
Cc1cc(Nc2cc(N)ncn2)c(=O)n2c1C(=O)NC21CCCCC1,outcome,[1],inactive
same,outcome,[2],inactive
same,outcome,[3],inactive
same,outcome,[4],inactive
C[C@@H](OC[C@@]1(c2ccccc2)CC[C@]2(CCC(=O)N2)CN1)c1cc(C(F)(F)F)cc(C(F)(F)F)c1,AC50,[1],20.9 µM (active)
same,AC50,[2],18.6 µM (active)
same,AC50,[3],14.8 µM (active)
same,IC50,[4],20.9 µM (active)
COc1cc(-c2cn(C)c(=O)c3cnccc23)c(OC)cc1CN(C)C,outcome,[1],inactive
same,outcome,[2],inactive
same,outcome,[3],inactive
same,outcome,[4],inactive
FC(F)(F)c1ccc(CNc2ccc(Cc3c[nH]c4ncccc34)cn2)cc1,AC50,[1],16.6 µM (active)
same,AC50,[2],20.9 µM (active)
same,AC50,[3],18.6 µM (active)
same,outcome,[4],inactive
CCCCCCCCCCCCCCCCOCCCOP(=O)(O)COC(CO)Cn1ccc(N)nc1=O (stereo not drawn),outcome,[1],inactive
same,outcome,[2],inactive
same,outcome,[3],inactive
same,outcome,[4],inactive
CC(C)C[C@@H]1NC(=O)[C@@H](C(C)C)NC(=O)[C@@H]2CCCN2C(=O)[C@@H](CC(=O)O)NC(=O)[C@@H](Cc2c[nH]c3ccccc23)NC1=O,outcome,[1],inactive
same,outcome,[2],inactive
same,outcome,[3],inactive
same,outcome,[4],inactive
CNc1nc(C)nc(N[C@H]2CCC[C@@H](C(=O)NCc3ccc(C#N)cc3C(F)(F)F)C2)n1,outcome,[1],inactive
same,outcome,[2],inactive
same,outcome,[3],inactive
same,outcome,[4],inactive
O=C(Nc1cccc(Cl)c1)Nc1ncc(CCNc2ncnc3ccsc23)s1,liver cell % of control,[9],68.4% and 82.5% and 102%
same,parasite % of control,[9],0.394% (inactive) and 0.318% (inactive) and 0.473% (active)
same,AC50,[1],0.0166 µM (active)
same,AC50,[2],0.525 µM (active)
same,AC50,[3],16.6 µM (active)
same,IC50,[4],11.8 µM (active)
same,fold change,[5]; [12],1.06 (inactive)
same,fold change,[5]; [13],1.09
same,cell count,[5]; [14],2320
same,cell count,[5]; [15],2200
same,SSMD,[10],1.43
same,cell count,[10],7300
same,plate-normalised HSF1 focus index,[10],1.08 (inactive)
same,z-score,[8]; [16],-0.144 (inactive)
same,z-score,[8]; [17],-1.82
same,viability,"[11]; at 0.000305 µM, OCI-C5x cells, with rucaparib 10 µM, 100% = cells with rucaparib alone",108% (inactive)
same,viability,"[11]; at 0.000305 µM, OCI-C5x cells, without rucaparib",107% (inactive)
same,viability,"[11]; at 0.000305 µM, OCI-P5x cells, with rucaparib 20 µM, 100% = cells with rucaparib alone",122% (inactive)
same,viability,"[11]; at 0.000305 µM, OCI-P5x cells, without rucaparib",122% (inactive)
same,viability,"[11]; at 0.00122 µM, OCI-C5x cells, with rucaparib 10 µM, 100% = cells with rucaparib alone",98.1% (active)
same,viability,"[11]; at 0.00122 µM, OCI-C5x cells, without rucaparib",97.4% (active)
same,viability,"[11]; at 0.00122 µM, OCI-P5x cells, with rucaparib 20 µM, 100% = cells with rucaparib alone",115% (inactive)
same,viability,"[11]; at 0.00122 µM, OCI-P5x cells, without rucaparib",94.7% (active)
same,viability,"[11]; at 0.00488 µM, OCI-C5x cells, with rucaparib 10 µM, 100% = cells with rucaparib alone",95.1% (active)
same,viability,"[11]; at 0.00488 µM, OCI-C5x cells, without rucaparib",96.5% (active)
same,viability,"[11]; at 0.00488 µM, OCI-P5x cells, with rucaparib 20 µM, 100% = cells with rucaparib alone",112% (inactive)
same,viability,"[11]; at 0.00488 µM, OCI-P5x cells, without rucaparib",91.7% (active)
same,viability,"[11]; at 0.0195 µM, OCI-C5x cells, with rucaparib 10 µM, 100% = cells with rucaparib alone",112% (inactive)
same,viability,"[11]; at 0.0195 µM, OCI-C5x cells, without rucaparib",109% (inactive)
same,viability,"[11]; at 0.0195 µM, OCI-P5x cells, with rucaparib 20 µM, 100% = cells with rucaparib alone",99.4% (active)
same,viability,"[11]; at 0.0195 µM, OCI-P5x cells, without rucaparib",85.1% (active)
same,viability,"[11]; at 0.0781 µM, OCI-C5x cells, with rucaparib 10 µM, 100% = cells with rucaparib alone",91.8% (active)
same,viability,"[11]; at 0.0781 µM, OCI-C5x cells, without rucaparib",109% (inactive)
same,viability,"[11]; at 0.0781 µM, OCI-P5x cells, with rucaparib 20 µM, 100% = cells with rucaparib alone",99.1% (active)
same,viability,"[11]; at 0.0781 µM, OCI-P5x cells, without rucaparib",85.1% (active)
same,viability,"[11]; at 0.313 µM, OCI-C5x cells, with rucaparib 10 µM, 100% = cells with rucaparib alone",91.9% (active)
same,viability,"[11]; at 0.313 µM, OCI-C5x cells, without rucaparib",103% (inactive)
same,viability,"[11]; at 0.313 µM, OCI-P5x cells, with rucaparib 20 µM, 100% = cells with rucaparib alone",96.5% (active)
same,viability,"[11]; at 0.313 µM, OCI-P5x cells, without rucaparib",81.4% (active)
same,viability,"[11]; at 1.25 µM, OCI-C5x cells, with rucaparib 10 µM, 100% = cells with rucaparib alone",94.3% (active)
same,viability,"[11]; at 1.25 µM, OCI-C5x cells, without rucaparib",108% (inactive)
same,viability,"[11]; at 1.25 µM, OCI-P5x cells, with rucaparib 20 µM, 100% = cells with rucaparib alone",97.9% (active)
same,viability,"[11]; at 1.25 µM, OCI-P5x cells, without rucaparib",88.4% (active)
same,viability,"[11]; at 5 µM, OCI-C5x cells, with rucaparib 10 µM, 100% = cells with rucaparib alone",170% (inactive)
same,viability,"[11]; at 5 µM, OCI-C5x cells, without rucaparib",150% (inactive)
same,viability,"[11]; at 5 µM, OCI-P5x cells, with rucaparib 20 µM, 100% = cells with rucaparib alone",51.5% (active)
same,viability,"[11]; at 5 µM, OCI-P5x cells, without rucaparib",61.4% (active)
